From PubChem BioAssay (NCI)
About 83,000 compounds went through this panel and 20% of them were active in at least one assay; those are over-represented in the sample as a whole.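 Treatment: one concentration, 48 hours, 96-well format. Scoring: percent growth, with anything below 10 considered active.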 Activity calls are given as the source filed them.

Assays:
Test in all cases: NCI-60 one-dose screen, 48 h (100 = growth as untreated, 0 = no growth, -100 = all killed)
Conditions in all cases: 10 µM unless noted
HCT-15 colon = tested on: HCT-15 colon
HT29 colon = tested on: HT29 colon
SNB-75 CNS = tested on: SNB-75 CNS
SNB-19 CNS = tested on: SNB-19 CNS
U251 CNS = tested on: U251 CNS
PC-3 prostate = tested on: PC-3 prostate
SK-MEL-5 melanoma = tested on: SK-MEL-5 melanoma
UACC-62 melanoma = tested on: UACC-62 melanoma
LOX IMVI melanoma = tested on: LOX IMVI melanoma
SK-MEL-28 melanoma = tested on: SK-MEL-28 melanoma
SK-MEL-2 melanoma = tested on: SK-MEL-2 melanoma
EKVX NSCLC = tested on: EKVX NSCLC
SN12C renal = tested on: SN12C renal
UO-31 renal = tested on: UO-31 renal
TK-10 renal = tested on: TK-10 renal
ACHN renal = tested on: ACHN renal
CAKI-1 renal = tested on: CAKI-1 renal
A498 renal = tested on: A498 renal
CCRF-CEM leukemia = tested on: CCRF-CEM leukemia
MOLT-4 leukemia = tested on: MOLT-4 leukemia

Measured: growth

CN1C(=O)/C(=C\C(=O)c2cc3ccccc3oc2=O)c2ccccc21
inactive: HCT-15 colon 39.7% | HT29 colon 93.4% | SNB-75 CNS 96.8% | SNB-19 CNS 78.9% | U251 CNS 42.6% | PC-3 prostate 84.5% | SK-MEL-5 melanoma 92.1% | UACC-62 melanoma 42.6% | LOX IMVI melanoma 58.9% | SK-MEL-28 melanoma 60.8% | SK-MEL-2 melanoma 65.1% | EKVX NSCLC 63.6% | SN12C renal 66.3% | UO-31 renal 53.6% | TK-10 renal 98% | ACHN renal 25.3% | CAKI-1 renal 65.2% | A498 renal 160% | CCRF-CEM leukemia 43.4% | MOLT-4 leukemia 50.4%

Cc1cc(C)c2[nH]c(=O)c(C(c3nnnn3Cc3ccc4c(c3)OCO4)N3CCN(C)CC3)cc2c1 (stereo not given)
inactive: HCT-15 colon 110% | HT29 colon 110% | SNB-75 CNS 115% | SNB-19 CNS 101% | U251 CNS 104% | PC-3 prostate 111% | SK-MEL-5 melanoma 107% | UACC-62 melanoma 104% | LOX IMVI melanoma 100% | SK-MEL-28 melanoma 105% | SK-MEL-2 melanoma 105% | EKVX NSCLC 106% | SN12C renal 108% | UO-31 renal 103% | TK-10 renal 115% | ACHN renal 106% | CAKI-1 renal 97.7% | A498 renal 102% | CCRF-CEM leukemia 119% | MOLT-4 leukemia 82.3%

COc1ccc(-c2cc(-c3ccccc3)c(C#N)c(=O)[nH]2)cc1S(N)(=O)=O
inactive: HCT-15 colon 106% | HT29 colon 105% | SNB-75 CNS 89.4% | SNB-19 CNS 92.3% | U251 CNS 98.5% | PC-3 prostate 97.2% | SK-MEL-5 melanoma 104% | UACC-62 melanoma 110% | LOX IMVI melanoma 94.5% | SK-MEL-28 melanoma 107% | SK-MEL-2 melanoma 104% | EKVX NSCLC 95.9% | SN12C renal 124% | UO-31 renal 89.8% | TK-10 renal 96.8% | ACHN renal 103% | CAKI-1 renal 96.4% | A498 renal 91.2% | CCRF-CEM leukemia 113% | MOLT-4 leukemia 136%

CC[C@]12C=CCN3CC[C@]4(C(=C(C(=O)OC)C1)Nc1cc(OC)c([C@@H]5[C@H]6O[C@H]6[C@@]6(CC)CC(C(=O)OC)=C7Nc8cc(O)ccc8[C@@]78CCN5[C@@H]68)cc14)[C@@H]32
active: HCT-15 colon -77.2% | HT29 colon -27.1% | U251 CNS -38.2% | SK-MEL-5 melanoma -96.1% | UACC-62 melanoma -71.9% | LOX IMVI melanoma -94.5% | SK-MEL-28 melanoma -21.8% | SK-MEL-2 melanoma -67.3% | EKVX NSCLC 6.25% | SN12C renal -30.1% | UO-31 renal -4.18% | ACHN renal 1.9% | CCRF-CEM leukemia -5.67% | MOLT-4 leukemia -11.5%
inactive: SNB-75 CNS 27.3% | SNB-19 CNS 21.6% | PC-3 prostate 13.5% | TK-10 renal 25.6% | CAKI-1 renal 11.7% | A498 renal 59%

Cc1ccc(C2CC(c3ccc(NC(=O)Nc4ccccc4)cc3)=NN2c2ccc(S(N)(=O)=O)cc2)cc1 (stereo not given)
active: HCT-15 colon -68% | HT29 colon -62% | SNB-75 CNS -68.1% | SNB-19 CNS -99.8% | U251 CNS -96.1% | PC-3 prostate -59% | SK-MEL-5 melanoma -96.6% | UACC-62 melanoma -96.2% | LOX IMVI melanoma -100% | SK-MEL-28 melanoma -99.7% | SK-MEL-2 melanoma -81.7% | EKVX NSCLC -95.1% | SN12C renal -91.6% | UO-31 renal -100% | TK-10 renal -81.4% | ACHN renal -100% | CAKI-1 renal -98.2% | A498 renal -93% | CCRF-CEM leukemia -17.7% | MOLT-4 leukemia -27.8%

COc1cccc2nc(Nc3cccc(NC(=O)c4ccc(CN5CCN(C)CC5)c(C(F)(F)F)c4)c3)ccc12
active: HCT-15 colon -79.1% | HT29 colon -69.3% | SNB-75 CNS -97.5% | SNB-19 CNS -100% | U251 CNS -73.7% | PC-3 prostate -50.9% | SK-MEL-5 melanoma -100% | UACC-62 melanoma -99.1% | LOX IMVI melanoma -100% | SK-MEL-28 melanoma -100% | SK-MEL-2 melanoma -87.8% | EKVX NSCLC -96.2% | SN12C renal -90.5% | UO-31 renal -88.6% | TK-10 renal -93.1% | ACHN renal -100% | CAKI-1 renal -100% | A498 renal -94.9% | CCRF-CEM leukemia -44.4% | MOLT-4 leukemia -38.5%

COc1ccc(-c2nc3ccccc3n2CC(=O)N=Nc2c(O)[nH]c3ccc(Br)cc23)cc1
inactive: HCT-15 colon 58.1% | HT29 colon 45.4% | SNB-75 CNS 66.8% | SNB-19 CNS 89.3% | U251 CNS 105% | PC-3 prostate 76.7% | SK-MEL-5 melanoma 67.4% | UACC-62 melanoma 72.1% | LOX IMVI melanoma 74.4% | SK-MEL-28 melanoma 97.8% | SK-MEL-2 melanoma 85.4% | EKVX NSCLC 85% | SN12C renal 97% | UO-31 renal 66.7% | TK-10 renal 94.8% | ACHN renal 87.8% | CAKI-1 renal 74.9% | A498 renal 139% | CCRF-CEM leukemia 67.2% | MOLT-4 leukemia 37.2%

Cc1cc(Cl)ccc1NC(=O)Nc1ccc(-c2ccc3c(c2)NC(=O)/C3=C\c2ccc[nH]2)cc1
inactive: HCT-15 colon 92.6% | HT29 colon 109% | SNB-75 CNS 99.4% | SNB-19 CNS 94.5% | U251 CNS 103% | PC-3 prostate 104% | SK-MEL-5 melanoma 106% | UACC-62 melanoma 98.5% | LOX IMVI melanoma 101% | SK-MEL-28 melanoma 114% | SK-MEL-2 melanoma 121% | EKVX NSCLC 67.5% | SN12C renal 97.6% | UO-31 renal 78.3% | TK-10 renal 115% | ACHN renal 98.8% | CAKI-1 renal 99% | A498 renal 119% | CCRF-CEM leukemia 97.8% | MOLT-4 leukemia 86.2%
